The whole screen tested about 310,000 compounds, of which about 14,000 (4.5%) showed an effect of 50% or more. The effect is printed as a negative number. What follows is part of a selection rich in strong results, with near analogues and random picks from the rest.
What follows are compounds tested against human ether-à-go-go-related gene (hERG) potassium channel (human, UniProt Q12809) (assay: primary screen, population patch clamp on CHO cells stably expressing hERG; higher = less effect of the substance).
Sequence of human ether-à-go-go-related gene (hERG) potassium channel (Q12809 whole entry, looked up): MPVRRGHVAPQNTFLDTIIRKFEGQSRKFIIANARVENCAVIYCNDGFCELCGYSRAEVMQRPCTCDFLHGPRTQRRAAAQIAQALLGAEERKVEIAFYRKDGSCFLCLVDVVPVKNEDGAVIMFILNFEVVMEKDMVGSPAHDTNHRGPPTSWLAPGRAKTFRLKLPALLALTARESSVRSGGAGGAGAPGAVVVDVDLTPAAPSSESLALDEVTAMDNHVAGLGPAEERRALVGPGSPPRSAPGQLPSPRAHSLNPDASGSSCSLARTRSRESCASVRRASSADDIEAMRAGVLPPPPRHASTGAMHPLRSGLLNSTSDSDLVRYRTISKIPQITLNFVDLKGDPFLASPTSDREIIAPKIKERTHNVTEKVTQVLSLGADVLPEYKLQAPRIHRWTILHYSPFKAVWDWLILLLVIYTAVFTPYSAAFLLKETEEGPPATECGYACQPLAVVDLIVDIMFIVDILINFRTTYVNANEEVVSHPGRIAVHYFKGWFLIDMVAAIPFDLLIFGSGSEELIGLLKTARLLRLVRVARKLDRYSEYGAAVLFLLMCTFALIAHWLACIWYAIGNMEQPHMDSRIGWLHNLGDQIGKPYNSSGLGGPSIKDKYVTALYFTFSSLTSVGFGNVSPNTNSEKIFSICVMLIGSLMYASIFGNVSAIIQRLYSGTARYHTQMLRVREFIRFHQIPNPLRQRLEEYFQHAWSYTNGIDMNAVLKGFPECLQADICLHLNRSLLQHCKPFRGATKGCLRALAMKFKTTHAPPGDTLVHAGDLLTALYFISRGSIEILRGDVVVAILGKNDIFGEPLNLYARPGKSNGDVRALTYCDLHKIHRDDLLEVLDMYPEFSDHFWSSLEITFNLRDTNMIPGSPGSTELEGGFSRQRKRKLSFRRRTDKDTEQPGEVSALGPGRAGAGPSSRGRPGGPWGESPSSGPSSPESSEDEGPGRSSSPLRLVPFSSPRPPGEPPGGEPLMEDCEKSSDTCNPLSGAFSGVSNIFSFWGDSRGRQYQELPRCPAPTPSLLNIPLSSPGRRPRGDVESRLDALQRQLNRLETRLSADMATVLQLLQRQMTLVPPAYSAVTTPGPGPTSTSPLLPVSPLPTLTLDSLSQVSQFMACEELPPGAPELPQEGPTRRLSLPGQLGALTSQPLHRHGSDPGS
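Further: peak tail current of the secondary pulse compared with the same well before compound.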

Row | Compound | hERG current change (%, negative = inhibition) at 10uM
1 | O=C(C1CC1)N1CCN(c2ccc(F)cc2)CC1 | 13%
2 | Cc1ccc(NS(=O)(=O)c2ccc(Cl)c(C(=O)Nc3ccccc3-c3nc4ccccc4[nH]3)c2)cc1C | 17.2%
3 | Cc1nn(-c2ccc(F)cc2)c(C)c1CN1CCN(CCc2ccccc2)C(CCO)C1 (stereo not drawn) | -67.5%
4 | COc1ccc(C)c2sc(NNC(=O)COc3ccccc3)nc12 | 6.35%
5 | O=C(Nc1cccnc1)c1ccc(C(=O)Nc2cccnc2)cc1 | 29.7%
6 | Cc1cccn2c(CN3CCSCC3)c(C(=O)N3CCOCC3)nc12 | 0.407%
7 | O=C(N/N=C/c1cccs1)c1cccc(NC(=O)c2ccc(Cl)cc2)c1 | 7.57%
8 | Cc1ccc(CN(C)c2nc(-c3cccnc3)nc3ccccc23)o1 | 12.7%
9 | Cn1c(N)c(C(=O)COC(=O)C2CCCCC2)c(=O)n(C)c1=O | -11.2%
10 | Cc1ccc(NC(=S)N2CCC(NC(=O)c3cccc(F)c3)CC2)cc1 | -24.9%
11 | C=CCn1c(SCC(=O)N2CCOCC2)nc2ccccc2c1=O | -28.4%
12 | CSc1cccc(NC(=O)Nc2ccccc2C(N)=O)c1 | 15.3%
13 | CCN1CCN(c2nc(-c3cccnc3)nc3ccccc23)CC1.Cl | -55.4%
14 | CCc1nccn1CCC(=O)N1CCc2c([nH]c3ccccc23)C1CC(C)C (stereo not drawn) | -53.9%
15 | Cc1ccc(S(=O)(=O)N2CCC(C(=O)N3CCC[C@H]3C(=O)NCC(C)C)CC2)cc1 | 13.8%
16 | CCOC(=O)CSc1nnc(CNc2ccc(Cl)cc2)n1Cc1ccccc1 | -21.8%
17 | CCOC(=O)c1nc(C)n(-c2ccc(Cl)cc2Cl)n1 | 8.75%
18 | Cc1cc(C)n(-c2nc(NCCN(C)C)c3c4c(sc3n2)COC(C)(C)C4)n1 | -32.7%
19 | CCOc1ccc(S(=O)(=O)Nc2ccccn2)c2ccccc12 | 10.7%
20 | CCCCc1ccc(N=N/C(C(=O)Nc2cc(OC)c(NC(C)=O)cc2OC)=C(/C)O)cc1 | 14.2%
21 | O=C(O)C(Cc1ccc(Cl)cc1)NS(=O)(=O)c1ccc(Cl)cc1 (stereo not drawn) | 27.1%
22 | OC(C#CCCN1CCCCC1)(c1ccccc1)C1CCCCC1 (stereo not drawn) | -46.3%
23 | COc1ccc(Cl)cc1NC(=O)CN(C)CC(=O)Nc1cc(OC)c(OC)c(OC)c1 | -8.72%
24 | CN(C)S(=O)(=O)c1ccc(NC(=O)CCNC(=O)c2ccc([N+](=O)[O-])cc2)cc1 | -12.7%

Row | Compound | hERG current change (%, negative = inhibition) at 10uM
25 | COc1cc(NC(=O)CCN2CCN(c3ccccc3F)CC2)cc(OC)c1 | -56.6%
26 | COc1ccc(CCNC(=O)C2CCN(Cc3nc(-c4cccc(Cl)c4)oc3C)CC2)cc1OC | -85.2%
27 | O=C(NCCc1ccc(C(F)(F)F)cc1)C1CCC(=O)N(CCc2cccc(F)c2)C1 (stereo not drawn) | -51.4%
28 | O=C(CSc1nc2c(cnn2-c2ccc(F)cc2)c(=O)[nH]1)N1CCCc2ccccc21 | 10.1%
29 | O=P(O)(CCc1ccccn1)CN1CCCCC1 | -67.6%
30 | Nc1[nH]n2c(=O)cc(-c3ccccc3)nc2c1N=Nc1ccccc1 | 11%
31 | CCn1c(C(=O)N2CCC(C(=O)NCc3ccc(OC)cc3)CC2)cc2sccc21 | -41.9%
32 | CCN(CC)S(=O)(=O)c1ccc(NC(=O)c2cccc3c2C(=O)N(CCOC)C3)cc1 | -1.36%
33 | Cc1ccc(C(C)C)c(OCC(O)CNC2CCCC2)c1.Cl (stereo not drawn) | -51.9%
34 | CC(C)COc1ccc(Br)cc1CNC(C)(C)C.Cl | -41.8%
35 | Cc1ccccc1OCC(O)CN1CCN(CC(O)COc2ccccc2C)C(C)C1.O=C(O)C(=O)O (stereo not drawn) | -70.8%
36 | COc1ccc2[nH]c3c(=O)n(/N=C/c4ccc(OC)c(CN5CCCC5)c4)c(C)nc3c2c1 | -45.3%
37 | CC1CCCC/C1=N\NC(=S)Nc1cccnc1 (stereo not drawn) | 15.8%
38 | O=C1NC2(CCc3ccccc32)C(=O)N1CCOc1ccc(Cl)cc1 (stereo not drawn) | -29.8%
39 | CC1C(=O)C(C)C(c2ccco2)NC1c1ccco1.Cl (stereo not drawn) | 13.9%
40 | Cc1noc(C)c1COC(=O)CCN1c2ccccc2Sc2ccccc21 | 7.54%
41 | CCNC(=O)C12CCC(C)(c3nc4cc(C)c(C)cc4nc31)C2(C)C (stereo not drawn) | 33.5%
42 | Cc1[nH]c(C)c(S(=O)(=O)N2CCN(c3ccccc3)CC2)c1C(=O)N1CCCC1 | -10.4%
43 | OCCC1CN(Cc2ccn[nH]2)CCN1Cc1ccc(F)c(F)c1 (stereo not drawn) | 9.54%
44 | COc1cccc(NC(=O)CSc2nc3ccccc3c(=O)n2CCCC(=O)N2CCCC2)c1 | -67.3%
45 | COc1ccc(CC(=O)N2CCc3cc(OC)c(OC)cc3C2C)c(OC)c1 (stereo not drawn) | -6.22%
46 | Cc1cc(C)n(-c2ccc(NC(=O)C3CCN(Cc4ccccn4)CC3)cc2)n1 | -14.5%
47 | CCCCc1oc2c(c(=O)c1C)C(=O)CC(c1ccccc1)C2 (stereo not drawn) | -59.8%
48 | CN(C)CCNc1oc(/C=C/c2ccccc2)nc1C#N | -29.2%

Row | Compound | hERG current change (%, negative = inhibition) at 10uM
49 | COc1ccc(NC(=O)CS(=O)CC(=O)Nc2ccc(OC)c(OC)c2)cc1 (stereo not drawn) | 10.9%
50 | COc1ccc(-c2[nH]ncc2CN2CCCOc3c(cccc3OC)C2)c(OC)c1 | -48%
51 | COC(=O)Cn1c(C(=O)N2CCCC2)cc2c1C[C@H]1CN(C(=O)c3ccccc3)[C@@](Cc3ccc(F)cc3)(C(=O)OC)[C@@H]21 | -67.4%
52 | Cc1ccc(C(=O)c2c3ccccc3[n+]([O-])n2CCC(=O)O)cc1 | 14.4%
53 | COc1cc(NC(=O)COc2ccc(Br)cc2)ccc1NC(=O)C(C)C | 4.1%
54 | O=C(O)C1Cc2ccccc2N2CCCC12 (stereo not drawn) | 20%
55 | CN1CCN(C(=S)c2ccc(Cl)cc2)CC1 | 3.39%
56 | COCC(=O)N1CCCC(C(=O)c2ccc(C(F)(F)F)cc2)C1 (stereo not drawn) | -0.113%
57 | O=C(CCCN1CCC(NC(=O)c2ccccc2)CC1)c1ccc(Cl)cc1 | -77.8%
58 | Cc1ccc2c(c1)C1CN(C)CCC1N2S(=O)(=O)c1ccc(C(C)C)cc1 (stereo not drawn) | -73.4%
59 | O=C(CNC(=O)C1COc2ccccc2O1)N/N=C\c1ccc(Br)cc1 (stereo not drawn) | -20.1%
60 | CCOC(=O)c1c(NC(=O)c2ccco2)sc2c1CCCCC2 | 9.58%
61 | C=CCn1c(O)c(C(C)=NCCCN(C)C)c(=O)[nH]c1=O | 5.49%
62 | N#CC1=C(N)N(c2ccccc2)C(c2cccc([N+](=O)[O-])c2)C1(C#N)C#N (stereo not drawn) | -29.6%
63 | COc1cc(N/C=C2\CC(=O)NC(C)=C2C#N)cc(OC)c1OC | 19.6%
64 | COc1ccc(C2C(C#N)=C(N)Oc3n[nH]c(C)c32)cc1Cn1nnc2ccccc21 (stereo not drawn) | -8.03%
65 | COc1ccc(/C=N/NC(=O)c2ccc3nc[nH]c3c2)cc1OC | 20.7%
66 | O=[N+]([O-])c1ccccc1N(CC1CO1)S(=O)(=O)c1ccccc1 (stereo not drawn) | 2.02%
67 | CC12CCC(=O)N1C(C(=O)Nc1ccc(SC(F)F)cc1)CS2 (stereo not drawn) | -57.6%
68 | Brc1ccc(CN2CCN(c3ccccc3)CC2)o1 | 13.8%
69 | Cl.c1ccc2c(c1)oc1c(NCCCn3ccnc3)ncnc12 | -58.7%
70 | CCn1c(=O)cc(OCC(=O)N2CCN(c3ccc(F)cc3)CC2)c2ccccc21 | -69.8%
71 | O=C(Nc1ccc(Cl)cc1)N(Cc1cccs1)Cc1cccs1 | 0.899%
72 | COc1ccc(C(=O)OCn2nnc3ccccc3c2=O)cc1[N+](=O)[O-] | 13.6%

Row | Compound | hERG current change (%, negative = inhibition) at 10uM
73 | Nc1c2c(nc3ccc(Br)cc13)N(Cc1ccccc1)CC2 | -43.5%
74 | O=S(=O)(NC1CCCCC1NS(=O)(=O)c1ccc(F)cc1)c1ccc(F)cc1 (stereo not drawn) | -5.29%
75 | CCN(CC)CCNC(=O)CCc1c(C)nc2c(c(C)nn2-c2ccc(C)c(C)c2)c1C | -62.3%
76 | CCC(=O)Nc1nc2ccccc2n1CCN(CC)CC | -14.1%
77 | Cc1ccc2nc(Cl)c(CN(C(=O)c3cnccn3)C3CCCCC3)cc2c1 | -24.7%
78 | C=CCn1c(O)c(C(C)=NCc2cc(OC)cc(OC)c2)c(=O)[nH]c1=O | -37%
79 | c1ccc(N2CCN(Cc3ccc4c(c3)OCO4)CC2)nc1 | -8.79%
80 | COc1ccc(-c2cc(=O)oc3c(C)c(OC(C)C(=O)NCc4ccccn4)ccc23)cc1 (stereo not drawn) | -9.16%
81 | COc1ccc(NC(=O)C2CCN(S(=O)(=O)c3ccc4[nH]c(=O)oc4c3)CC2)c(OC)c1 | 3.47%
82 | CNC(=S)NNC(=O)Cc1ccc(O)cc1 | -3.23%
83 | Cc1ccc2c(c1)C(c1ccc(F)cc1)N(C(=O)c1ccccc1Br)CC(=O)N2 (stereo not drawn) | -16.1%
84 | O=C1CC2(CCN(C(=O)COc3ccccc3F)CC2)Oc2ccccc21 | -49.1%
85 | COCCNC(=O)C1CC(c2cccc([N+](=O)[O-])c2)=NO1 (stereo not drawn) | 15.8%
86 | Cc1ccc(NS(=O)(=O)c2ccc(-c3csc(C)n3)s2)c(C)c1 | 16%
87 | Cc1ccc(C(=O)N/C(=C\c2ccc(-c3ccccc3[N+](=O)[O-])o2)C(=O)NCCCN(C)C)cc1 | -74.5%
88 | Br.O=C(CN1CCSC1=NCc1ccccc1)c1ccc(Cl)c(Cl)c1 | -17.7%
89 | O=[N+]([O-])c1cc(S(=O)(=O)C(F)(F)F)ccc1NCC1CCCO1 (stereo not drawn) | 16.5%
90 | CCCc1ccc(OCC(O)CN2CCN(c3ccccn3)CC2)cc1.Cl (stereo not drawn) | -63.6%
91 | CCN(CC)C(=O)c1cn(-c2ccccc2)nc1-c1ccc2c(c1)OCCO2 | -3.56%
92 | Cc1ccc2nc(NC(=O)CSCC(=O)OCC(=O)c3ccc(Br)cc3)sc2c1 | 16.5%
93 | O=C1N=C(N2CCCCC2)S/C1=C\c1ccc(Cl)cc1 | 9.15%
